From PubChem BioAssay AID1565 (Sanford-Burnham Center for Chemical Genomics, 2009) come the findings set out here.

SMILES strings stand for the structures. About 3,200 (1.1%) of roughly 290,000 compounds were called active. Shown is part of a subset that was picked to be rich in actives. Values without a mark were called inactive. Rule as the data show it: active = inhibition above about 60%; inactive = the rest.

The target of this assay is Phosphoethanolamine/phosphocholine phosphatase (Homo sapiens) (UniProt Q8TCT1). As to the kind of experiment: PubChem AID 1565. Particulars: recombinant PHOSPHO1, absorbance phosphatase assay; at 13.3 µM; hits give high values.
Chain of Phosphoethanolamine/phosphocholine phosphatase (Homo sapiens) (Q8TCT1 whole entry, looked up): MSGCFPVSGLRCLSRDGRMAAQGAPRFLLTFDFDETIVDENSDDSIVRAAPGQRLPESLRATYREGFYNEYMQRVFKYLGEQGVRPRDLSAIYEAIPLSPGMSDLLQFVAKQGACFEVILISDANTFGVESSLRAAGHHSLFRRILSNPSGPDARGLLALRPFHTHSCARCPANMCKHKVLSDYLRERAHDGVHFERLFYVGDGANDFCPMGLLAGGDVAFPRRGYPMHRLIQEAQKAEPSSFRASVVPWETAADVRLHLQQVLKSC
As to `Cc1nn(CC(=O)NCCc2ccccc2)c(=O)c2cc3occc3n12`, the inhibition was -36.2%. Under `CN(C)S(=O)(=O)c1ccc(C(=O)NCC(C)(C)N2CCOCC2)cc1` stands 34.7%; under `Clc1c(OCCCn2ccnc2)ccc2ccccc12`, 13.9%; under `CC(C)[C@@H]1COC(c2cccc(C3=N[C@H](C(C)C)CO3)c2)=N1`, -1.7%. For `O=C(CNC(=O)c1ccc(-c2ccccc2)cc1)OCc1ccc(Cl)cc1`, the inhibition is 9.5%. The value for `Cc1cc(Cl)c2oc(C(=O)N(C)C(C)c3ccccn3)c(C)c2c1` (stereo unspecified) was 18.5%; that for `COc1ccc(CCNC(=O)C(=O)NCC2OCCN2S(=O)(=O)c2cccs2)cc1OC` (stereo unspecified) was 4.5%; that for `N#Cc1c(N2CCCCC2)nc(N)c2c(N)nc(SCC(=O)O)cc12` was 60.8% (active). In the case of `Cn1cc(CNC(=O)c2ccc(OC3CCN(Cc4ccccn4)CC3)cc2)cn1`, the inhibition is 69% (active).

Consider `COc1ccc(CC(=O)N[C@@H](CCSC)c2nc3ccccc3[nH]2)cc1`, for which the inhibition is 12.4%. Under `O=C(CC(c1ccccc1)c1ccccc1)NCC(O)c1ccc([N+](=O)[O-])cc1` (stereo unspecified) stands 12%; under `O=C(CC1SC(=Nc2ccccc2F)N(CCN2CCOCC2)C1=O)Nc1ccc(F)cc1F` (stereo unspecified), 64.7% (active).

`COc1ccccc1OCCOc1ccc(/C=C2\C(=N)N3N=C(C)SC3=NC2=O)cc1`: the inhibition is 19.1%.

For the compound `Cc1ccccc1-c1n[nH]c(=S)n1/N=C/c1ccc(-c2ccccc2Br)o1`, the inhibition is -60.1%.

In the case of `Cc1ccc(S(=O)(=O)N/N=C\c2cc3c(cc2[N+](=O)[O-])OCO3)cc1`, the inhibition is -27.6%. For the compound `CCOc1ccc(-c2n[nH]c(=S)n2/N=C/c2cc3c(cc2[N+](=O)[O-])OCO3)cc1`, the inhibition was 57.5%. The value for `O=C(Nc1ccc([N+](=O)[O-])cc1)OCCc1ccccn1` was 17.9%; that for `Cc1cccc(NS(=O)(=O)c2ccc(C(=O)NCC(C)(C)N3CCOCC3)cc2)c1C` was 65.4% (active). The value for `CSCc1nnc(NC(=O)c2ccc(S(=O)(=O)N3CCCCC3C)cc2)o1` (stereo unspecified) was 32.3%; that for `O=C(Cc1ccccc1)NNS(=O)(=O)c1ccc([N+](=O)[O-])cc1` was 6.7%; that for `C/C(=N\NC(=O)c1ccc2ccccc2c1)c1cccnc1` was -19.7%. Under `CN(Cc1c(F)cccc1Cl)S(=O)(=O)c1cccs1` stands -15.8%; under `CC(=O)N1c2ccc(S(=O)(=O)N3CCCC(C(=O)NCc4ccc(Cl)cc4)C3)cc2CC1C` (stereo unspecified), 42.6%; under `Nc1ccc(-c2nnc(-c3ccc(-c4ccccc4)cc3)o2)cc1`, 71.5% (active). Consider `O=C(NCCCc1ccccc1)C(=O)c1c[nH]c2ccccc12`, for which the inhibition is 38.2%. Take `C/C(CC(=O)NCc1ccc(Cl)cc1)=N\NC(=O)COc1ccc(C)cc1Br`: the inhibition is 41.6%.

Usually inhibition stands for the relative decrease from the control value, in per cent.
